40 sequences from the supplement of paper PMC6555819 can be followed below.

The first experiment deals with PPARg:RXRa 30nM:10nM, anti-RXR (NR concentration 30 nM, RXRa partner concentration 10 nM). Briefly: PBM binding z-score (relative to random genomic background probes); higher = stronger binding; sequences stand for … in GC…GCGATTGACAGCGTAGAATGAAGG
An outline of the steps: (§1)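 Binding z-scores were set against random background probes. The data came from custom Agilent 4×180K protein-binding microarrays carrying double-stranded probes with 34-nt variable regions, incubated 1 h with ligand-free nuclear receptor dimers. Partner-specific antibodies detected binding, and scanned fluorescence was regression-normalized.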
Take CCGACTGGGGCATAAGGTTACTATAAGCCAGCCC: the PBM binding z-score was 0.95.
CTCGAAAGGTCGGTTGAGGTGAGTACACGGATAA yielded a PBM binding z-score of 0.191.
AATACAGGGTCACTATGCCAGAGTAGGTACGAAT gave a PBM binding z-score of 2.05.
As to TAGCCTAGGTCAGATCGGGCCTGTATACGCTATA, the PBM binding z-score was -0.139.
On the same count and under the same terms, the figure for TATACAGGGTCAAAGGCCAGGGTACGAATGTCGA is 5.77; for TCTAGTTGGTCACGGAGGTCACACTCGACGGGTA it is 3.54.
For AGTTAAAGTTCACTAGGTAACGTAAGATTCAGCT, the PBM binding z-score is 2.62.
In turn, CCTTACGGGTCACTGACAGGTTATACCATTTGGA registered a PBM binding z-score of 1.45.
ACCGAAAGGTCGTGAGGTGAGTATACAGAAAGGC came in with a PBM binding z-score of 1.42.
The sequence CGTCCAAGGTGAAGGTCAGTGAAAGAGACTCGAA displayed a PBM binding z-score of 0.634.
Sequence ATCTCTAGGTAGGACTCAGTTCAGTGAAGAACGC had a PBM binding z-score of 0.37.
Regarding ACTATTAGTTGAGACGACGGCAACCGATAGGTTG, the PBM binding z-score was -0.098.
The sequence ATCACTAGGTAAGACTCAGTTCAGTGAAGAACGC had a PBM binding z-score of 0.287.
The sequence TCATATAGGTAAATGCTAGGTGTAAGTCCGATCT returned a PBM binding z-score of 3.9.
Consider CTCGAAAGGTCGTGCTCAGGTGGGTATACCAAAC, for which the PBM binding z-score was 0.828.
With AGAATGAGCTTATTAAGATCAGGGAATTGCGGTC, the PBM binding z-score was -0.148.
TCTCGGAGGACACGACAGGTCAGAGCTCGACATC registered a PBM binding z-score of 2.11.
In turn, TCTTGTAGATCAGGCAGGTTAAGAAAGCCTGAGT returned a PBM binding z-score of 2.52.
Consider GATACAGGGTCAGCTAGAGGCCAAAGTATGGAAA, for which the PBM binding z-score was found to be 1.03.
The sequence CCTATTAGTTGACCATAAGGGTAACCGAAGCTCG had a PBM binding z-score of 0.348.
Take ATCTCTAGGTAAAGATAGTTCAGTGGATGCAAAT: the PBM binding z-score was 0.139.
In the case of CAGCCTAGGTCAGTGCCAGTATAGGAGGAACGTT, the PBM binding z-score was -0.196.
Regarding CGAACTAGGTCATTGACAGGACAGAGAATAGTAA, the PBM binding z-score came out at 3.83.
Take CGCACGAGGGCATGAGTTGATAGCAAATGCCGAT: the PBM binding z-score was -0.123.
Sequence ACAGACAGGTGAGTGAAGATAACTCAGCTGGACG displayed a PBM binding z-score of 0.137.
For GCGACTGGGGCATCCGCAGGTTACCATAACTTAA, the PBM binding z-score was -0.543.
ACTAGCAGGCCAAGTGTGGGTCACTCAAACAAAG: the PBM binding z-score is -0.102.
GATACAGGGTCAAGGCGAGAGTACGCGTATTGAT returned a PBM binding z-score of 2.2.
ACAGACAGGTGAGTAAAGGTAACTCAGCTGGACG had a PBM binding z-score of 0.681.
Consider ACTAGTTGGTCAGCTGAGGTCACCCACAATTCGG, for which the PBM binding z-score is 0.58.
In the case of CCGAGTGGGGCAAGGTTACCATAACGCACAGCCA, the PBM binding z-score is 0.815.
CAAACTAGGTCAAGAGGTCAAAATCCGCTTCCCG gave a PBM binding z-score of 7.03.
Consider CCGACTTGGGCATAAGGTTACCATAAGCCAGCCC, for which the PBM binding z-score is -0.372.
Consider CGTTACGGGTCACTGACAGGTTATAGCATTTGGA, for which the PBM binding z-score was 1.79.
On to CGAGCTAGGTCATCCAGGACAGTGAATACATTGA, for which the PBM binding z-score was determined as 0.528.
On to CCTAGTTGGTCAAGTTCACACACGCTATAGGTAC, for which the PBM binding z-score was 0.803.
The sequence CGTCCAAGGTCATAGGAGGTCAGTGTAGACAGAT yielded a PBM binding z-score of 2.31.
Consider CCTAGTTGGTCAGCAGGTCACACACCGGATATGA, for which the PBM binding z-score was 0.854.
Consider CGTCCAAGGCCAGCAGGTCAGTGAAAGCGACGTG, for which the PBM binding z-score was -0.911.
On the same count and under the same terms, the result for TCTATTATTTGATTAGGGCAACCGAAACAGCGGA reads 4.02.

The subject of the next experiment is PPARg:RXRa 90nM:30nM, anti-RXR (NR concentration 90 nM, RXRa partner concentration 30 nM). The experiment is described as above. An outline of the steps:
as §1
Sequence CCGACTGGGGCATAAGGTTACTATAAGCCAGCCC registered a PBM binding z-score of 2.34.
For CTCGAAAGGTCGGTTGAGGTGAGTACACGGATAA, the PBM binding z-score is 0.951.
Take AATACAGGGTCACTATGCCAGAGTAGGTACGAAT: the PBM binding z-score was found to be 3.73.
Regarding TAGCCTAGGTCAGATCGGGCCTGTATACGCTATA, the PBM binding z-score was found to be 0.162.
Still for that read-out and setting: the figure for TATACAGGGTCAAAGGCCAGGGTACGAATGTCGA is 6.97; for TCTAGTTGGTCACGGAGGTCACACTCGACGGGTA it is 3.5.
AGTTAAAGTTCACTAGGTAACGTAAGATTCAGCT yielded a PBM binding z-score of 4.52.
Sequence CCTTACGGGTCACTGACAGGTTATACCATTTGGA displayed a PBM binding z-score of 3.05.
Same read-out and setting: the result for ACCGAAAGGTCGTGAGGTGAGTATACAGAAAGGC reads 2.8.
CGTCCAAGGTGAAGGTCAGTGAAAGAGACTCGAA: the PBM binding z-score stood at 1.96.
Same read-out and setting: the figure for ATCTCTAGGTAGGACTCAGTTCAGTGAAGAACGC is 0.644; for ACTATTAGTTGAGACGACGGCAACCGATAGGTTG it is -0.21.
The sequence ATCACTAGGTAAGACTCAGTTCAGTGAAGAACGC showed a PBM binding z-score of 0.0779.
In turn, TCATATAGGTAAATGCTAGGTGTAAGTCCGATCT returned a PBM binding z-score of 2.97.
With CTCGAAAGGTCGTGCTCAGGTGGGTATACCAAAC, the PBM binding z-score was 1.96.
Consider AGAATGAGCTTATTAAGATCAGGGAATTGCGGTC, for which the PBM binding z-score was -0.365.
Regarding TCTCGGAGGACACGACAGGTCAGAGCTCGACATC, the PBM binding z-score came out at 1.5.
Consider TCTTGTAGATCAGGCAGGTTAAGAAAGCCTGAGT, for which the PBM binding z-score is 1.62.
Still for that read-out and setting: the result for GATACAGGGTCAGCTAGAGGCCAAAGTATGGAAA reads 2.36; that for CCTATTAGTTGACCATAAGGGTAACCGAAGCTCG, 0.358.
As for ATCTCTAGGTAAAGATAGTTCAGTGGATGCAAAT, the PBM binding z-score is 0.257.
With CAGCCTAGGTCAGTGCCAGTATAGGAGGAACGTT, the PBM binding z-score was 0.0661.
In turn, CGAACTAGGTCATTGACAGGACAGAGAATAGTAA had a PBM binding z-score of 6.06.
Turning to CGCACGAGGGCATGAGTTGATAGCAAATGCCGAT, the PBM binding z-score amounted to 0.22.
For the sequence ACAGACAGGTGAGTGAAGATAACTCAGCTGGACG, the PBM binding z-score was -0.0703.
GCGACTGGGGCATCCGCAGGTTACCATAACTTAA: the PBM binding z-score stood at 0.0228.
As for ACTAGCAGGCCAAGTGTGGGTCACTCAAACAAAG, the PBM binding z-score was determined as 0.685.
Turning to GATACAGGGTCAAGGCGAGAGTACGCGTATTGAT, the PBM binding z-score worked out at 4.05.
Same read-out and setting: the result for ACAGACAGGTGAGTAAAGGTAACTCAGCTGGACG reads 1.27.
ACTAGTTGGTCAGCTGAGGTCACCCACAATTCGG: the PBM binding z-score stood at 2.01.
The same measure, in the same setting: the figure for CCGAGTGGGGCAAGGTTACCATAACGCACAGCCA is 2.3; for CAAACTAGGTCAAGAGGTCAAAATCCGCTTCCCG it is 8.2.
In turn, CCGACTTGGGCATAAGGTTACCATAAGCCAGCCC yielded a PBM binding z-score of 0.427.
For the sequence CGTTACGGGTCACTGACAGGTTATAGCATTTGGA, the PBM binding z-score came out at 3.39.
Still for that read-out and setting: the figure for CGAGCTAGGTCATCCAGGACAGTGAATACATTGA is 1.35; for CCTAGTTGGTCAAGTTCACACACGCTATAGGTAC it is 1.16; for CGTCCAAGGTCATAGGAGGTCAGTGTAGACAGAT it is 4.68.
Still for that read-out and setting: the result for CCTAGTTGGTCAGCAGGTCACACACCGGATATGA reads 1.83; that for CGTCCAAGGCCAGCAGGTCAGTGAAAGCGACGTG, -0.203.
Sequence TCTATTATTTGATTAGGGCAACCGAAACAGCGGA showed a PBM binding z-score of 3.25.
